# RE007 growth inh = less growth of the S. pombe RE007 Vpr strain; Potency, µM (top dose mostly 92.2 µM), for the others: at the top dose activity change, negative = less growth, hits mostly inhibitors; actives 0.21% (n = 360,000); S. pombe RE007 Vpr strain, BacTiter-Glo ATP luminescence, 24 h; active = well fitted falling curve with a large enough effect; inconclusive = small, poorly fitted or top-dose-only effect; inactive = no such curve, though single readings can be large or run the other way; note: % is set by controls: 0 for no effect and ±100 for the full control effect; nearly all actives have a fitted effect of over 50% in size
#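 Fission yeast strain RE007, carrying one chromosomally integrated HIV-1 vpr copy, was seeded at OD 0.01 in PMG+AL medium with 23 nL pinned compound. After 24 h at 30 °C and 99% humidity, viability was read by BacTiter-Glo luminescence.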
# LmPK inh = blocks Leishmania mexicana pyruvate kinase activity. Q27686. purified LmPK, Kinase-Glo ATP luminescence, 1 h. Potency, µM (top dose mostly 57.5 µM), inactives show at the highest dose activity change, negative = inhibition, actives largely listed as inhibitors. actives 0.37% (n = 290,000). AID 1721; note: % is set by controls: 0 for no effect and ±100 for the full control effect
# Target sequence (Q27686 whole entry, looked up): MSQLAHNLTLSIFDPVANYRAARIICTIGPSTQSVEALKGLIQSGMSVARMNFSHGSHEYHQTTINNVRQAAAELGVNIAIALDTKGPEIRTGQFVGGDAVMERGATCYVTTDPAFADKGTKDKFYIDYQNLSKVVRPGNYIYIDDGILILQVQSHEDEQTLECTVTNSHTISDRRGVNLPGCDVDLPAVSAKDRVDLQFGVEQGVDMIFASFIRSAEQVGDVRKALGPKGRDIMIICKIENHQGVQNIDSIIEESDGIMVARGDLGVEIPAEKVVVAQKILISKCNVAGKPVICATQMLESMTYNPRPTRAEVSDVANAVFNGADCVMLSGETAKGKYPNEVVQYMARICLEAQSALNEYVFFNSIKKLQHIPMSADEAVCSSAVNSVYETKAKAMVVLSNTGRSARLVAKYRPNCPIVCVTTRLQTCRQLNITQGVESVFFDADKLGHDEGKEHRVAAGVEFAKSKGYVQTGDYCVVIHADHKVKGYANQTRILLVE
#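 Purified LmPK (0.1 nM) with 0.5 mM PEP and 0.1 mM ADP in imidazole buffer pH 7.2 with MgCl2/KCl, 1 h at room temperature. ATP formed was read by luciferase luminescence and normalized to no-enzyme and uninhibited controls.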
# Tb PYK inh = blocks Trypanosoma brucei pyruvate kinase; actives 0.12% (n = 410,000); TbPYK enzyme, Kinase-Glo Plus ATP luminescence, 45 min; Potency, µM (highest dose often 76.8 µM), for the others: at the highest dose activity, negative = inhibition, most hits filed as inhibitors; Q57TT1; note: % is set by controls: 0 for no effect and ±100 for the full control effect; nearly all actives have a fitted effect of over 50% in size
#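 In this concentration-response screen, enzyme-free wells defined baseline while DMSO plates tracked drift. Each reaction combined TbPYK, substrate, compound and 130 uM ADP for 45 min at room temperature. Kinase-Glo Plus luminescence gave the signal.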
# SARS PLP yeast = SARS-CoV PLP inhibition in yeast; S. cerevisiae expressing SARS-CoV PLpro, growth rescue; Potency, µM (titrated, usually from 32.9 µM), for the others: at the top dose activity, positive = growth rescue, most hits filed as activators; actives 0.19% (n = 330,000); calls by dose curve; note: 0% is about no effect; nearly all actives have a fitted effect of over 55% in size
# Giardia FBPA inh-1 = blocks Giardia fructose-bisphosphate aldolase activity. A8B2U2. purified Giardia FBPA. Potency, µM (highest dose often 59.6 µM), inactives show top-dose activity, negative = inhibition, usual class: inhibitors. actives 0.71% (n = 290,000); note: % is set by controls: 0 for no effect and ±100 for the full control effect; nearly all actives have a fitted effect of over 55% in size
# Target sequence (A8B2U2 whole entry, looked up): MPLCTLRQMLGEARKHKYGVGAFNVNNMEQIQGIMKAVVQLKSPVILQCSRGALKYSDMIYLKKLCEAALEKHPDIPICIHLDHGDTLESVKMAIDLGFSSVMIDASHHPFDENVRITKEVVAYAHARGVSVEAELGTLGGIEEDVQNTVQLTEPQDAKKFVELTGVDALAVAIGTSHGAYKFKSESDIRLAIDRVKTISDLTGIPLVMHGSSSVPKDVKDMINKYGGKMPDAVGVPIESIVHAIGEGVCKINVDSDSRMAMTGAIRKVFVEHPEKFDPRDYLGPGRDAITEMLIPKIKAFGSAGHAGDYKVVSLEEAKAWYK
#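 40 nM FBPA preincubated 10 min at RT with compound (up to 57.5 uM final), then substrate plus GAPDH/TPI/NAD/arsenate coupling and diaphorase/resazurin added. Fluorescence read after 20 min at RT, 525/598 nm.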
# Giardia growth = blocks growth of Giardia lamblia trophozoites; shares compounds with Giardia FBPA inh-1; Giardia lamblia trophozoite growth inhibition; Potency, µM (top dose mostly 57.5 µM), for inactives: top-dose activity change, negative = inhibition, hits mostly inhibitors; actives 5% (n = 1,500);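 note: trophozoites exposed to compound for 48 h at 37 °C; % is set by controls: 0 for no effect and ±100 for the full control effect; nearly all actives have a fitted effect of over 70% in size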
# Mammal cell tox = counter-screen for Giardia aldolase inhibitors: mammalian cell toxicity; shares compounds with Giardia FBPA inh-1; actives 4% (n = 1,500); mammalian cell viability counter-screen, qHTS; Potency, µM (highest dose often 57.5 µM), without a hit: at the top dose viability change, negative = toxicity, most hits filed as inhibitors;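 note: Chinese hamster ovary cells used as mammalian cytotoxicity surrogate; viability measured as cellular ATP by luminescence; compound exposure lasted 48 h before reading; % is set by controls: 0 for no effect and ±100 for the full control effect; nearly all actives have a fitted effect of over 60% in size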
# Giardia FBPA inh-2 = confirmation of Giardia fructose-bisphosphate aldolase inhibitors. shares compounds with Giardia FBPA inh-1. purified Giardia aldolase enzyme activity, qHTS. Potency, µM (top dose mostly 57.5 µM), for the others: at the top dose activity change, negative = inhibition, usual class: inhibitors. actives 5% (n = 1,500); note: % is set by controls: 0 for no effect and ±100 for the full control effect; nearly all actives have a fitted effect of over 45% in size
# Rabbit FBPA inh = selectivity test for Giardia aldolase inhibitors: rabbit aldolase. Rabbit muscle FBPA enzyme inhibition, selectivity counter-screen. Potency, µM (series often up to 57.5 µM), for the others: at the highest dose activity, negative = inhibition, actives largely listed as inhibitors. actives 4% (n = 1,500). shares compounds with Giardia FBPA inh-1; note: % is set by controls: 0 for no effect and ±100 for the full control effect; nearly all actives have a fitted effect of over 60% in size
# GAPDH coupling = GAPDH inhibition flagged for Giardia aldolase hits. shares compounds with Giardia FBPA inh-1. GAPDH coupling enzyme counterscreen, biochemical, qHTS. Potency, µM (titrated, usually from 57.5 µM), for inactives: top-dose activity change, negative = inhibition, usual class: inhibitors. actives 6% (n = 1,500). AID 2795; note: % is set by controls: 0 for no effect and ±100 for the full control effect; nearly all actives have a fitted effect of over 55% in size
# An asterisk follows results filed as active; ? = inconclusive; nt = no result given; [ ] = remark or other dose. This is a sample that favours compounds with a hit; in the whole collection about 1.1% have one here. Unless noted, calls come from the whole dose curve; as a rule, active = well fitted curve in the direction sought with a large enough effect; inconclusive = small, poorly fitted or top-dose-only effect, or another doubt; inactive = no such curve, though single readings can be large; an effect the other way counts as inactive or inconclusive. Potency is the fitted concentration of half-maximal effect.
SMILES,RE007 growth inh,LmPK inh,Tb PYK inh,SARS PLP yeast,Giardia FBPA inh-1,Giardia growth,Mammal cell tox,Giardia FBPA inh-2,Rabbit FBPA inh,GAPDH coupling
Cc1ccccc1CNC(=O)Cn1nc(C)c2nn(-c3ccc(Cl)cc3)c(C)c2c1=O,nt,nt,-10%,nt,nt,nt,nt,nt,nt,nt
COc1ccc(NC(=O)Nc2ccc(N3CCOCC3)c3nonc23)c(OC)c1,-6%,1%,0%,0%,5µM*,?,-11%,-20%,-4%,-2%
Cc1nnc(SCC2=C(C(=O)O)N3C(=O)C(NC(=O)c4cccc(F)c4F)C3SC2)s1 (stereo unspecified),14%,0%,-6%,0%,14µM*,5%[10.4 µM],-6%,1%,-6%,6%
Cc1ccccc1CN1CCN(C(=O)c2ccco2)CC1,13%,1%,2%,1%,25µM*,-4%[10.4 µM],15%,-5%,10%,-10%
COc1ccccc1C1CC(=O)Oc2cc(C)c(Cl)cc21 (stereo unspecified),-9%,nt,2%,-35%,-7%[89.2 µM],nt,nt,nt,nt,nt
Cn1nnc(NC(=S)NC(=O)c2cccs2)n1,-4%,-2%,-13%,10%,2µM*,-8%,4%,-1%,7%,7%
COc1cc([N+](=O)[O-])c2ncsc2c1,0%,-2%,8%,14%,-9%,nt,nt,nt,nt,nt
Cn1cc(Br)c(C(=O)NC(=S)Nc2ccc(S(N)(=O)=O)cc2)n1,-11%,-8%,-9%,-3%,16µM*,-26%,10%,3%,9%,12%
O=c1c(CO)cc(CO)cc(CO)c1O,20%,5%,1%,-5%,?,-4%[38.3 µM],-10%,-23%,-10%,-16%
O=C(Nc1cccc(-c2nc3ccccc3s2)c1)c1ccc2c(c1)OCO2,1%,1%,0%,-2%,nt,nt,nt,nt,nt,nt
NC(N)=NS(=O)(=O)c1ccc(NC(=S)NC(=O)c2ccncc2)cc1,3%,-1%,1%,-3%,11µM*,4%[10.4 µM],10%,6%,5%,11%
Cc1c(CCO)c(=O)n2c([nH]c3ccccc32)c1C#N,-23%,-3%,-4%,3%,25µM*,15%,-4%,-13%,-10%,-11%
NC(=O)c1c(NC(=O)c2ccccc2)sc2c1CCN(Cc1ccccc1)C2,-3%,1%,5%,2%,16µM*,?,-17%,0%,2%,10%
COc1ccc(Cn2ccc3nc(C)c(C(=O)Nc4ccc(OC)cc4)cc3c2=O)cc1,nt,nt,8%,nt,nt,nt,nt,nt,nt,nt
COC(=O)c1ccc(NC(=S)NC(=O)c2cccnc2)cc1,-1%,-2%,-5%,-1%,7.1µM*,-13%[38.3 µM],-22%,1%,10%,5%
CCC(C)NCCOc1cc(C)cc(C)c1C (stereo unspecified),-4%,-3%,-2%,0%,16µM*,21%,1%,5%,3%,8%
O=C(Nc1ccc(Cl)cc1N1CCOCC1)C1CCCCC1,15%,-9%,2%,-4%,1%,nt,nt,nt,nt,nt
O=C(CCCN1C(=O)/C(=C/c2ccco2)SC1=S)Nc1cccc(C(=O)O)c1,2%,6%,-14%,-1%,16µM*,9%[10.4 µM],20%,-7%,-2%,9%
Cc1ccc(C)c(CSc2nnc3[nH]c(=O)cc(C)n23)c1,nt,nt,-4%,nt,nt,nt,nt,nt,nt,nt
CCCc1cc(=O)[nH]c2nnc(SCCC(C)C)n12,nt,nt,5%,nt,nt,nt,nt,nt,nt,nt
Nn1cnnc1N/N=C/c1ccc(Cl)cc1Cl,-4%,-4%,0%,-4%,-30%,-10%[38.3 µM],?,5.8µM*,8.2µM*,9.2µM*
CSc1cccc(NC(=S)N2CCC(N(C)C3CCCCC3)CC2)c1,-8%,-2%,-3%,1%,13µM*,?,-8%,-5%,-2%,3%
COc1ccc(OCC(=O)NNC(=O)c2ccccn2)cc1,-1%,1%,1%,1%,16µM*,8%[10.4 µM],8%,-1%,-5%,-4%
COc1cccc(C(=O)Nc2ccccc2C(=O)OCc2cc(=O)n3nc(C)sc3n2)c1,nt,nt,-2%,nt,nt,nt,nt,nt,nt,nt
CC(=O)c1cccc(NC(=O)c2ccc3nc(C(C)C)oc3c2)c1,nt,nt,4%,nt,nt,nt,nt,nt,nt,nt
SMILES,RE007 growth inh,LmPK inh,Tb PYK inh,SARS PLP yeast,Giardia FBPA inh-1,Giardia growth,Mammal cell tox,Giardia FBPA inh-2,Rabbit FBPA inh,GAPDH coupling
CCOc1ccccc1NC(=O)Cn1c(=O)n(-c2ccccc2)c(=O)c2c1c1cc(C)ccc1n2C,nt,nt,8%,nt,nt,nt,nt,nt,nt,nt
CCCCCCC(=O)Nc1c2c(nc3ccccc13)N(C)CC2,-1%,1%,-2%,nt,12%,nt,nt,nt,nt,nt
Cc1ccc(-c2nc(Cn3c(SCc4ccc(F)cc4)nc4cccnc43)c(C)o2)cc1,nt,nt,-2%,nt,nt,nt,nt,nt,nt,nt
O=[N+]([O-])c1ccccc1S(=O)(=O)NCc1ccco1,0%,5%,-5%,9%,3%,nt,nt,nt,nt,nt
Cc1cc(C)n(CC(=O)NC2C(=O)N3C(C(=O)O)=C(CSc4nnc(C)s4)CSC23)n1 (stereo unspecified),-13%,14%,-6%,-3%,13µM*,3%,-2%,-1%,6%,1%
COC(=O)[C@@H](N)CS,-10%[18.4 µM],2%,2%,-2%,16µM*,3%[10.4 µM],1%,4%,11%,13%
Cc1[nH]n(-c2ccccc2)c(=O)c1N=Nc1ccc2c(c1)OCO2,8%,8%,5%,-2%,-20%,nt,nt,nt,nt,nt
CSc1ccc(CN(C)CCc2ccccn2)cc1,-5%,-7%,9%,0%,14µM*,-9%[10.4 µM],3%,1%,0%,5%
O=C(c1cnc(N2CCCCC2)c2ccccc12)N1CCN(c2ccccc2F)CC1,nt,nt,-6%,nt,nt,nt,nt,nt,nt,nt
Cc1ccc(N(CC(=O)Nc2cccc(Cl)c2)S(=O)(=O)c2cccs2)cc1,nt,nt,4%,nt,nt,nt,nt,nt,nt,nt

# Screening data from PubChem.
